Compounds with a hit are over-represented: about 13% of the library has one in this group of screens.
USP28 inh: human USP28 deubiquitinase inhibition | purified USP28, Ub-rhodamine cleavage fluorescence, 30 min | inhibition, % at 25 µM | 47,000 tested, 3% active | AID 1645857
USP8 block: human USP8 deubiquitinase inhibition; P40818; purified USP8, Ub-rhodamine cleavage fluorescence, 30 min; inhibition, % at 20 µM; 47,000 tested, 4.2% active; AID 1645853
USP30 inh: inhibitors of human USP30 deubiquitinase | Q70CQ3 | purified USP30, Ub-rhodamine cleavage fluorescence | inhibition, % at 25 µM | 47,000 tested, 5.3% active
Target sequence (Q70CQ3 whole entry, looked up): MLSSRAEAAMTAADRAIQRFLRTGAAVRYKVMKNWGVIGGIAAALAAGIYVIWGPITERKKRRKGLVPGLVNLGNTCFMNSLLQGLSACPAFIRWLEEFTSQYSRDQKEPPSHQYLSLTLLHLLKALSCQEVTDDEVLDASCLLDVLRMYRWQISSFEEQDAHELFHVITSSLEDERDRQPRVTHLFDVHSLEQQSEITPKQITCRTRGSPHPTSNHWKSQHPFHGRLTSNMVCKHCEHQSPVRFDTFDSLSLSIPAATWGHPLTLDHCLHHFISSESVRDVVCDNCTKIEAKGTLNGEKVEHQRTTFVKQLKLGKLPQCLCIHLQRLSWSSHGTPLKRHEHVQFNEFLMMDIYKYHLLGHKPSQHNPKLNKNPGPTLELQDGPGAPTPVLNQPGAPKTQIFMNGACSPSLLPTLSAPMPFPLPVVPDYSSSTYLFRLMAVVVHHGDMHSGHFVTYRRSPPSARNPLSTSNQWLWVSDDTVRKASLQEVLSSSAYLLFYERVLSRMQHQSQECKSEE
USP17 inh: inhibitors of human USP17 deubiquitinase; 47,000 tested, 6.5% active; purified USP17, Ub-rhodamine cleavage fluorescence, 3 h; inhibition, % at 50 µM
Numbers without * were called inactive; x = no result shown. No stated cut-off is given here; in the data, active means inhibition above about 30%; inactive means the rest.

SMILES	USP28 inh	USP8 block	USP30 inh	USP17 inh
COc1ccc(-c2cc3c(=O)n(CC(=O)NCCCN4CCCC4=O)ncn3n2)cc1	5	17	26	13
COc1ccc(-n2c(=O)c3ccc(C(=O)NCCc4ccccc4)cc3n(CC(=O)NCc3ccco3)c2=O)cc1	15	6	-12	60*
COc1ccc(/C=C/C(=O)Nc2c3c(nc4c2CCC4)CCCC3)cc1	7	3	61*	38*
COc1ccc(NC(=O)COc2cccc3c2CCN(Cc2cccnc2)C3=O)c(OC)c1	11	14	0	8
COc1cccc(CNC(=O)C2=Cc3cccc(OC)c3OC2)c1	60*	20	0	-103
Cc1ccccc1CNC(=O)N1CCC2(CC1)OC(C(=O)N1CCCC1)Cn1ccnc12 (stereo unspecified)	-4	-47	-27	-9
O=C1CCCN1CC(=O)N1CCCC1c1ccccc1 (stereo unspecified)	-11	5	-4	-12
Cc1[nH]ncc1C(=O)N1CCCC(c2cccc(-n3ccnc3)n2)C1 (stereo unspecified)	0	6	5	-1
Cc1ccc(CNC(=O)CCCC2=NS(=O)(=O)c3ccccc3N2)cc1	x	1	x	-6
COc1cc(C2CC(=O)Oc3n[nH]c(-c4ccccc4)c32)cc(OC)c1OC (stereo unspecified)	0	-5	4	7
O=C(Nc1ncccc1O)C1CC(=O)N(c2ccc3c(c2)OCO3)C1 (stereo unspecified)	-5	55*	-70	14
Cc1ccc(Cn2cc(SCC(=O)Nc3ccc(F)cc3F)c3ccccc32)cc1	6	2	22	32*
O=C(CCc1ccccc1)N1CCN(c2nc3c(F)cc(F)cc3s2)CC1	19	18	35*	16
CC(=O)C1=C(C)Nc2nc3ccccc3n2C1c1ccc(O)cc1 (stereo unspecified)	1	-2	-19	35*
COc1ccc(NC(=O)CCc2c(C)c3c(C)nn(-c4ccccc4)c3n(C)c2=O)cc1OC	8	-1	3	16
COc1c(C)c(OC(=O)c2c(C)c(C)c(OC(=O)c3c(C)c(C)c(O)c(C)c3O)c(C)c2OC)c(C)c(C)c1C(=O)O	70*	9	54*	51*
c1cncc(-c2cnc3sc(NCc4ccc5c(c4)OCO5)nn23)c1	87*	37*	101*	61*
CCN(c1ccccc1)S(=O)(=O)c1ccc2[nH]cc(C(=O)NCc3cccnc3)c(=O)c2c1	5	38*	-1	16
COc1ccc(C(=O)N2CCC3(C2)C(=O)N(C)c2ccccc23)cc1 (stereo unspecified)	x	-1	x	-15
Cc1csc2ncc(C(=O)NCCc3ccc(Cl)cc3)c(=O)n12	14	0	26	37*
Cc1ccc(NC(=O)Cn2cc(S(=O)(=O)N3CCOCC3)ccc2=O)cc1	-4	1	13	3
NS(=O)(=O)c1ccc(CCNC(=O)CSc2nc3ccccc3c(=O)n2CCC(=O)N2CCN(c3ccccc3)CC2)cc1	2	20	11	6
CCc1nc(N)n(CC(=O)N2CCCc3ccccc32)c(=O)c1C	18	22	54*	76*
COc1cc(C(=O)N(Cc2cc(=O)[nH]c3ccccc23)C(C)C)cc(OC)c1OC	14	19	31*	19
CCOc1ccc2c(c1)c(=O)c(C(=O)c1ccc(C)cc1)cn2CC(=O)Nc1ccc(C)c(C)c1	x	92*	x	19
SMILES	USP28 inh	USP8 block	USP30 inh	USP17 inh
CCCNC(=O)c1cc(-c2ccc(C)cc2)n(C2CCS(=O)(=O)C2)n1 (stereo unspecified)	0	3	10	2
Cc1noc(C)c1COc1cccc(C(=O)Nc2ccccc2)c1	17	9	6	7
N#Cc1cccc(S(=O)(=O)NC2CCN(c3ccc(F)cc3)C2=O)c1 (stereo unspecified)	10	-7	16	0
CCOc1ccc(NC(=O)Cn2c(=O)n(CCCCC(=O)NCCc3ccccc3)c(=O)c3ccccc32)cc1	8	19	28	17
CNc1nc(C2CCCN(S(=O)(=O)c3c(C)noc3C)C2)nc2c1CCN(C)C2 (stereo unspecified)	-31	-19	-101	-45
COc1ccccc1NC(=O)Cc1noc2ccc(C)cc12	-2	0	-17	x
CCC(C)CC[C@H]1[C@](C)(OC)CCC2[C@](C)(C(=O)O)CCC[C@@]21C (stereo partly specified)	0	1	0	8
Cc1cccc(NC(=O)C(C)NS(=O)(=O)c2cc(-c3noc(C4CC4)n3)ccc2C)c1 (stereo unspecified)	-4	0	-20	-8
CCS(=O)(=O)N1Cc2ccccc2CC1C(=O)Nc1nc(-c2ccccc2)c(C)s1 (stereo unspecified)	-7	46*	-71	-7
CCN1C(=O)c2ccccc2Sc2ccc(C(=O)NCc3ccc(C)cc3)cc21	38*	0	26	-1
Cc1sc(NC(=O)c2cccnc2)nc1-c1ccc2c(c1)NC(=O)CO2	5	31*	24	13
CC(=O)Nc1ccc(-n2cnc(C(=O)N3CCCC(C)C3)c2)nc1 (stereo unspecified)	6	15	41*	11
O=C(c1ccc2cc[nH]c2c1)N1CCC2(CC1)N=C(c1ccccc1)NO2	-3	-8	-42	34*
Cc1ccccc1NC(=O)Nc1ccccc1OCc1cc(=O)n2ccccc2n1	20	13	42*	50*
COCCCN1CCS(=O)(=O)c2c(Cl)c(F)nc(Oc3ccc(C#N)cc3)c21	20	91*	-16	80*
Cc1cc(C)c2c(NC(=O)c3cccc4ccccc34)nn(C)c2n1	-4	10	17	49*
COc1ccc(OCC(=O)Nc2cccc3ccc(C)nc23)cc1	8	4	9	3
CCc1nc(-c2c(C)cc(C)nc2NC(=O)c2ccccc2C)no1	9	24	10	16
COC(=O)c1ccc(C(=O)OC)c(N2C(=O)CSCC2=O)c1	13	36*	49*	20
Cc1cccc(C(=O)Nc2ccc(NC(=O)COc3ccccc3Cl)cc2)c1	-2	67*	5	14
CSc1cccc(NC(=O)N2CCC(c3cc4n(n3)CCCNC4=O)CC2)c1	7	7	13	-2
Cc1ccc(-c2nnc3ccc(SCC(=O)N4CCCc5ccccc54)nn23)cc1	18	-4	30*	-4
O=C(CC1CCCC1)N1CCCCC1c1nncn1CC1CC1 (stereo unspecified)	4	16	17	8
Cc1ccccc1C(=O)c1cccn1CC(=O)NCc1ccccn1	1	-11	-14	0
Nc1ccc(F)c(NS(=O)(=O)c2ccccc2)c1	41*	72*	-74	58*
COc1ccccc1-c1nc(-c2cn(-c3ccccc3)nn2)no1	17	14	26	15
Cc1ccc(NS(=O)(=O)c2cc(-c3[nH]ncc3C(=O)N3CCOCC3)oc2C)cc1	-4	-23	-10	-14
O=C(NCc1ccc2c(c1)OCO2)c1cc2c(s1)CCC2	44*	79*	30	48*
CC(C)c1cc(C(=O)N2CCOC(CCc3cc(=O)[nH]cn3)C2)on1 (stereo unspecified)	18	6	40*	16
O=C(O)c1nn(Cc2cc(F)cc3c2OC(c2ccccc2)OC3)c(=O)c2ccccc12 (stereo unspecified)	1	12	-26	-1

From PubChem
